The campaign covered roughly 360,000 compounds. About 1,600 (0.44%) were called active. The sample as a whole holds a higher share of actives than the screen did. A number with no mark means an inactive call.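 Rule for the calls: active = every replicate showing at least 50% inhibition; inconclusive = mean inhibition at least 50% but not in every replicate; inactive = the rest.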
target: DNA repair protein RAD52 homolog (Homo sapiens) (UniProt P43351); assay: blockers of RAD52 strand annealing activity – biochemical, FRET, single point, set 2, primary screen (AID 651710); details: recombinant RAD52 DNA annealing, FRET fluorescence; at 18.7 µM; stronger effect = higher value
Sequence (P43351 whole entry, looked up): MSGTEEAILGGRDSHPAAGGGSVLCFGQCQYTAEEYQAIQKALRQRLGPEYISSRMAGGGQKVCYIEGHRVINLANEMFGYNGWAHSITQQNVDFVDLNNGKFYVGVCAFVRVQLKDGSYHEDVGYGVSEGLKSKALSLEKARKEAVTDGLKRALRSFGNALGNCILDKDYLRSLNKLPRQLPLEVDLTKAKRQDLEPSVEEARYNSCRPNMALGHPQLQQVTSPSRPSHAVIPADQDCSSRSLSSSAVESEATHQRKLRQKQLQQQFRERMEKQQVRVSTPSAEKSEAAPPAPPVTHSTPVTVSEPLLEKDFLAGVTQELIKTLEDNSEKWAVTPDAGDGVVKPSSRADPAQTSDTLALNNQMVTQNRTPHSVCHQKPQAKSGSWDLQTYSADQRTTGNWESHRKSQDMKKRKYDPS

SMILES	inhibition
O=C(Cc1ccncc1)N1CCCCN2[C@@H](CO)[C@H](c3ccc(-c4ccncc4)cc3)[C@@H]2C1	-1.75%
COC(=O)[C@H]1[C@H](CO)[C@H]2Cn3c(ccc(C4=CCCC4)c3=O)[C@@H]1N2C(=O)CC1CC1	-4.86%
Clc1ccc([C@@H]2CC3CCC2N3)cn1 (stereo not given in full)	-8.46%
O=C(Cc1ccccc1)N1CCCCN2[C@H](C1)[C@H](c1ccc(C#CC3(O)CCCC3)cc1)[C@@H]2CO	-14.9%
O=C(Cc1cccnc1)N1CCCCN2[C@@H](CO)[C@H](c3ccc(C#CC4CCCC4)cc3)[C@@H]2C1	11.6%
O=C(O)[C@H]1[C@H](CO)[C@H]2Cn3c(cccc3=O)[C@@H]1N2C(=O)c1ccccc1	2.96%
COc1c(O)ccc2c1-c1c3c(cc4c1C(C2)N(C)CC4)OCO3 (stereo not given)	6.1%
COc1ccc2c(c1O)-c1cccc3c1[C@@H](C2)N(C)CC3	60.5% (active)
COc1ccc(C#Cc2ccc([C@H]3[C@H](CO)N4CCCCN(C(=O)Cc5ccccc5)C[C@@H]34)cc2)cc1	-26.3%
CCCCCCCCCCCCn1ccc(=N)cc1	50% (active)
C[N+]1(C)CCOC(O)(c2ccc(-c3ccc(C4(O)C[N+](C)(C)CCO4)cc3)cc2)C1 (stereo not given)	70.8% (active)
COc1cccc(-c2ccc([C@H]3[C@H]4CN(C(=O)Cc5ccncc5)CCCCN4[C@H]3CO)cc2)c1	-63.8%
CC1=CC(=Cc2sc3ccccc3[n+]2C)C=C(C)O1	60.3% (active)
O=C(Cc1ccncc1)N1CCCCN2[C@H](CO)[C@@H](c3ccc(C#CC4(O)CCCC4)cc3)[C@H]2C1	1.26%
O=C(Cc1ccncc1)N1CCCCN2[C@@H](CO)[C@H](c3ccc(C#CC4(O)CCCC4)cc3)[C@@H]2C1	-1.57%
COc1ccc2c(c1)[C@@]13CCCCC1[C@@H](C2)NCC3 (stereo not given in full)	-7.04%
O=c1[nH]c2ccccc2n1C1CCN(C(c2ccccc2)c2nnnn2Cc2ccccc2)CC1 (stereo not given)	-11.7%
N#Cc1cccc(-c2ccc([C@H]3[C@@H](CO)N4CCCCN(C(=O)Cc5cccnc5)C[C@@H]34)cc2)c1	-17%
O=C(NC[C@@H]1CC[C@H]2NC[C@H]2O1)C1CCCC1	-11.1%
COC1=C[C@@H]2[C@@H]3Cc4ccc(OC)c(O)c4[C@]2(CCN3C)CC1=O	-9.71%
CCC(C)NC1(c2ccccc2)CCCCC1 (stereo not given)	-8.77%
OC[C@@H]1[C@H]2c3ccccc3NC[C@H]2N1Cc1cccnc1	0.281%
C[C@@H]1CN([C@H](C)CO)C(=O)CCCn2cc(nn2)CO[C@@H]1CN(C)C(=O)Oc1cccc2ccccc12	-6.69%
O=C(O)[C@H]1[C@H](CO)[C@H]2Cn3c(ccc(-c4ccccc4F)c3=O)[C@@H]1N2C(=O)c1cccnc1	6.1%
CCOc1cccc(=NC2CCCCC2)c2c(C)[nH]c(C)c12	79.1% (active)

Reference: PubChem BioAssay AID651710 (Broad Institute, 2012)
